Targets with a hit are over-represented here; the source holds about 8,800 in all. About 0.5% of all pairs of compound and target were hits. A number with no mark means an inactive call.
What was measured:
Test in all cases: log2 fold change, soluble protein after heating vs DMSO (PISA); higher = thermal stabilisation; K562 lysate, 10 uM; active = over 0.2 and 3.5 SD of the protein, either way, in both replicates (recomputed)
[1] = compound: CCCS(=O)(=O)Nc1ccc(F)c(C(=O)c2c[nH]c3ncc(-c4ccc(Cl)cc4)cc23)c1F [vemurafenib]
In short: (§1)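 Soluble protein was defined as the supernatant remaining after 21,000xg for 90 min, following pooling of heated aliquots and adjustment to 0.5% NP-40 at 4°C. Before that, crude K562 extract at 1 mg/mL protein in PBS pH 7.4 with 1 mM MgCl2 was treated with 10 μM compound for 30 min and heated for 3 min across 48°C-58°C. Quantification used TMTpro 16plex LC-MS/MS with channel sums equalised, and values are log-two fold changes in thermal stability relative to solvent controls from duplicates.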

[2] = compound: CCCS(=O)(=O)Nc1ccc(F)c(C(=O)c2c[nH]c3ncc(Cl)cc23)c1F
In short: as §1

[3] = compound: CCN(CCCOc1ccc2c(Nc3cc(CC(=O)Nc4cccc(F)c4)[nH]n3)ncnc2c1)CCOP(=O)(O)O [barasertib]
In short: as §1

[4] = compound: CC[C@@H]1C(=O)N(C)c2cnc(Nc3ccc(C(=O)NC4CCN(C)CC4)cc3OC)nc2N1C1CCCC1
In short: as §1

[5] = compound: CC[C@@H]1C(=O)N(C)c2cnc(Nc3ccc(C(=O)N[C@H]4CC[C@H](N5CCN(CC6CC6)CC5)CC4)cc3OC)nc2N1C(C)C [volasertib]
In short: as §1

[6] = compound: CCn1c(C(=O)N(C2CC2)C2CC2)cc2c3c(ncn3C)c(Nc3cc(C)n(C)n3)nc21
In short: as §1

[7] = compound: CCn1cc(-c2ccnc3[nH]c(-c4cccc(CN(C)C)c4)cc23)c(-c2ccc(NC(=O)N(C)C)cc2)n1
In short: as §1

[8] = compound: CN1CCC(CNc2ccc3ncc(-c4cccc(OC(F)(F)F)c4)n3n2)CC1
In short: as §1

[9] = compound: CN1CCN(CCOc2cc(OC3CCOCC3)c3c(Nc4c(Cl)ccc5c4OCO5)ncnc3c2)CC1 [saracatinib]
In short: as §1

[10] = compound: CN1CCN(c2nc(C3=C(c4c[nH]c5ccccc45)C(=O)NC3=O)c3ccccc3n2)CC1 [sotrastaurin]
In short: as §1

[11] = compound: CN1CC[C@H](c2c(O)cc(O)c3c(=O)cc(-c4ccccc4Cl)oc23)[C@H](O)C1 [alvocidib]
In short: as §1

[12] = compound: CN1CCc2c(c3ccccc3n2Cc2ccc(C(=O)NO)cc2)C1 [Tubastatin A]
In short: as §1

[13] = compound: CNC(=O)C1=CC=CC=C1NC2=NC(=NC=C2Cl)NC3=C(C=C(C=C3)N4CCOCC4)OC
In short: as §1

[14] = compound: CNC(=O)c1ccc(Nc2ncc(C(F)(F)F)c(NCc3nccnc3N(C)S(C)(=O)=O)n2)cc1 [defactinib]
In short: as §1

[15] = compound: CNc1nc(-c2ccc3c(N)n[nH]c3c2)cc(N2C[C@@H](C(=O)NC3CCCCC3)CC[C@H]2C)n1
In short: as §1

[16] = compound: COC(=O)N[C@@H](C)CNc1nccc(-c2cn(C(C)C)nc2-c2cc(Cl)cc(NS(C)(=O)=O)c2F)n1 [encorafenib]
In short: as §1

[17] = compound: COC(=O)[C@H](CCSC)NC(=O)C1=C(C=C(C=C1)NC[C@H](CS)N)C2=CC=CC=C2
In short: as §1

[18] = compound: COc1cc(Nc2ncc3c(n2)-c2ccc(Cl)cc2C(c2c(F)cccc2OC)=NC3)ccc1C(=O)O [alisertib]
In short: as §1

[19] = compound: COc1cc2nc(-c3cc(F)ccc3O)nc(N[C@@H]3CNC[C@H]3C(C)(C)O)c2cc1OC
In short: as §1

[20] = compound: COc1cc2ncnc(Nc3ccc(F)c(Cl)c3)c2cc1OCCCN1CCOCC1 [gefitinib]
In short: as §1

Sequence of UniProt Q9UPR3 (Q9UPR3 whole entry, looked up): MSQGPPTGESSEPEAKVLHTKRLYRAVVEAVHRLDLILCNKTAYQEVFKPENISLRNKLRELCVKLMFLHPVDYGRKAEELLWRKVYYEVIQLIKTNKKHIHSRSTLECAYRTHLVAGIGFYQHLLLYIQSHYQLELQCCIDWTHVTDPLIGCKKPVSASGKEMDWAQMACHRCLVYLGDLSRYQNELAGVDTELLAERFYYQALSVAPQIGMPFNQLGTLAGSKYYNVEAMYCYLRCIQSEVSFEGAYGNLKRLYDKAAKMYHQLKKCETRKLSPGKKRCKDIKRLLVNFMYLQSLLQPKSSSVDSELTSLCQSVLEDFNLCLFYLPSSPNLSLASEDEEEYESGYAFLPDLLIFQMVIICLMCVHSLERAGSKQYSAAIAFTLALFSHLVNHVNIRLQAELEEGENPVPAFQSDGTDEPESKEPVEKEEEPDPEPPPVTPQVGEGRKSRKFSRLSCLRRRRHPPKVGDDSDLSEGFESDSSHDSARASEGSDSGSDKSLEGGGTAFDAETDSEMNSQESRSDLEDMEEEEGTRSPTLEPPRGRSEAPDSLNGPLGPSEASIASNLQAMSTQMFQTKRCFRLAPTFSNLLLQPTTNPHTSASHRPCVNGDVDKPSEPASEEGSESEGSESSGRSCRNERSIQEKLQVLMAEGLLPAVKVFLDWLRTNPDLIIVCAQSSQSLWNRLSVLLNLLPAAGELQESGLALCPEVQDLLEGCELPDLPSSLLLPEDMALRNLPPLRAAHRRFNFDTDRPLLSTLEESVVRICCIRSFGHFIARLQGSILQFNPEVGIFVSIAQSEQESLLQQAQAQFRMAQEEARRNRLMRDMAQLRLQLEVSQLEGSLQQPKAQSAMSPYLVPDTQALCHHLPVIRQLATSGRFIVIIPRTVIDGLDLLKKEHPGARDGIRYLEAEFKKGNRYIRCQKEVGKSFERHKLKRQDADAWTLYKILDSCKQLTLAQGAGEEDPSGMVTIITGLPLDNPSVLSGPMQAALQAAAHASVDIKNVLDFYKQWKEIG
Sequence of UniProt O00506 (O00506 whole entry, looked up): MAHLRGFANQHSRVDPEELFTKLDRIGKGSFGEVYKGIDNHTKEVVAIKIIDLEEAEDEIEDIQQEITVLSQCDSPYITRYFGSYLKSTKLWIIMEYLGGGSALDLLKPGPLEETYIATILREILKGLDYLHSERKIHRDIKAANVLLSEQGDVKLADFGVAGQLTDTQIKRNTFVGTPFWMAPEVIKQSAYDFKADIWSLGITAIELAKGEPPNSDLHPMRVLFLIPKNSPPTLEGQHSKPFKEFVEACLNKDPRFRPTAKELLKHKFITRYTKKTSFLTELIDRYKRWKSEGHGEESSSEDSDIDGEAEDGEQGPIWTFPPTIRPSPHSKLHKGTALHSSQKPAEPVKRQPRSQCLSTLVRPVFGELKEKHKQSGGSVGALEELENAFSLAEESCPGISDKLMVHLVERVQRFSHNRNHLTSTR
Sequence of UniProt Q15633 (Q15633 whole entry, looked up): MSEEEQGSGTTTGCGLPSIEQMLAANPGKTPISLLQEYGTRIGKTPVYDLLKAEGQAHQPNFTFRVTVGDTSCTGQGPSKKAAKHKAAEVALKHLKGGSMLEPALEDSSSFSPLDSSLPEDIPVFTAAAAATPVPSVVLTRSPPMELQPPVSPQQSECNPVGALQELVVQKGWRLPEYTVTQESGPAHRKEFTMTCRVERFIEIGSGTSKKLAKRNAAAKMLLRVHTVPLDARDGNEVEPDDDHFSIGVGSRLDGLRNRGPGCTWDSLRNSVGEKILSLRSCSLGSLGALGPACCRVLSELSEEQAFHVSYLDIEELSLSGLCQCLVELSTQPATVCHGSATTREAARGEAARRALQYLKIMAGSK
Sequence of UniProt Q86US8 (Q86US8 whole entry, looked up): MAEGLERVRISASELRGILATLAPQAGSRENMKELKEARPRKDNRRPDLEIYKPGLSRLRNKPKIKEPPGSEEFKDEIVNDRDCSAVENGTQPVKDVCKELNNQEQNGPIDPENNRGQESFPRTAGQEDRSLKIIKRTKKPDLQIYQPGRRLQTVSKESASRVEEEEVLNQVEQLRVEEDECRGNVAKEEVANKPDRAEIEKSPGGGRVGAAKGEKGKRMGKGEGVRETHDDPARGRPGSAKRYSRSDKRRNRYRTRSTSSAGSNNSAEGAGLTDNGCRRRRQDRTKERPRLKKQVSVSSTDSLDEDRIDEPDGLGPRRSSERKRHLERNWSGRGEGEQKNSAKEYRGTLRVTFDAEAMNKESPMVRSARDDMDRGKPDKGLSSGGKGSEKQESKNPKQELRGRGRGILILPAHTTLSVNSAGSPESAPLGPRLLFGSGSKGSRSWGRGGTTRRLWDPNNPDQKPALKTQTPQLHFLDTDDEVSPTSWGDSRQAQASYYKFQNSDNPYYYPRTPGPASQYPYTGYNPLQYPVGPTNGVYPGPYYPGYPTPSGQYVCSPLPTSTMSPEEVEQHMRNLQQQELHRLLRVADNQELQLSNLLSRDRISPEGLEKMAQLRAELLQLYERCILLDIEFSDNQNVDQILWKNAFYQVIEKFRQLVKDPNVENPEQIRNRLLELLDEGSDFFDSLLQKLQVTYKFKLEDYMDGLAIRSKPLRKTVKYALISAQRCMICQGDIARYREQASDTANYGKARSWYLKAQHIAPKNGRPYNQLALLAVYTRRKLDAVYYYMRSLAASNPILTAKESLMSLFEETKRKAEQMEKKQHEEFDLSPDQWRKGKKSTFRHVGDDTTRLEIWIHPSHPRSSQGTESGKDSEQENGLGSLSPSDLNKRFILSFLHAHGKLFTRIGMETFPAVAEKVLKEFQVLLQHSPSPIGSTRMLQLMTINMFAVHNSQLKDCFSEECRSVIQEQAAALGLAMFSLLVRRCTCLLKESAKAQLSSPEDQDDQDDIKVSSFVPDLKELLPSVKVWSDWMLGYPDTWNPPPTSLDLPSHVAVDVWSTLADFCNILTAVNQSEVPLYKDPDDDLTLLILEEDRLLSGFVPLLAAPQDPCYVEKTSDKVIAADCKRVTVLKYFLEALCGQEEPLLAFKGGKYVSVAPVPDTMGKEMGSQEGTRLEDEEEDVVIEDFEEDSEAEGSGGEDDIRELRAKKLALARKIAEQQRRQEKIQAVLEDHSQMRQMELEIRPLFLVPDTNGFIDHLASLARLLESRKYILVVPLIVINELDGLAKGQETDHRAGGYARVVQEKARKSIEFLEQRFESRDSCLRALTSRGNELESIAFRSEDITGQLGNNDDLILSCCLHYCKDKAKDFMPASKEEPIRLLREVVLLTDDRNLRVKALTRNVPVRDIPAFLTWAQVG
Sequence of UniProt Q9Y3B4 (Q9Y3B4 whole entry, looked up): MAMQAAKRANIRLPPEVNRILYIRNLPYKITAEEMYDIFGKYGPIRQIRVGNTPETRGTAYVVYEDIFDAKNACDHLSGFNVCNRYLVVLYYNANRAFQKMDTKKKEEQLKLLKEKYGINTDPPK
Sequence of UniProt Q9P289 (Q9P289 whole entry, looked up): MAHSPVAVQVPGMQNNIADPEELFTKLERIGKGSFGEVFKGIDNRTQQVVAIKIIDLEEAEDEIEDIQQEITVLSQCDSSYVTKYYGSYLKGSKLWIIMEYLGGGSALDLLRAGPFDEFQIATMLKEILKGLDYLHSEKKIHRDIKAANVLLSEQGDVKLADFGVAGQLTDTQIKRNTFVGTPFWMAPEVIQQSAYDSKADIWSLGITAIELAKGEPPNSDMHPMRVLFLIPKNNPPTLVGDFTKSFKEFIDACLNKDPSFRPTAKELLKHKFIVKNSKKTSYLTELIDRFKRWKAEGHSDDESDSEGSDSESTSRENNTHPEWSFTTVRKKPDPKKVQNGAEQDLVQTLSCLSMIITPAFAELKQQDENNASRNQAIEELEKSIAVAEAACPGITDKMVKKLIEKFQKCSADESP
Sequence of UniProt O43808 (O43808 whole entry, looked up): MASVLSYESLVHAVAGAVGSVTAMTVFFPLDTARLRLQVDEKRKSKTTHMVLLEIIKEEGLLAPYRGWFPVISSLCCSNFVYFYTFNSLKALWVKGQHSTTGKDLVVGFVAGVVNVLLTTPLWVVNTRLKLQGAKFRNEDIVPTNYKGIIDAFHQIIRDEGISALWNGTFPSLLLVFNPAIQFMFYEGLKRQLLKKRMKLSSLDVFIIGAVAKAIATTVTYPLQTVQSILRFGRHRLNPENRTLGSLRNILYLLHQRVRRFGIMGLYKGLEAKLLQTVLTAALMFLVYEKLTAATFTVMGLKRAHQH
Sequence of UniProt P29353 (P29353 whole entry, looked up): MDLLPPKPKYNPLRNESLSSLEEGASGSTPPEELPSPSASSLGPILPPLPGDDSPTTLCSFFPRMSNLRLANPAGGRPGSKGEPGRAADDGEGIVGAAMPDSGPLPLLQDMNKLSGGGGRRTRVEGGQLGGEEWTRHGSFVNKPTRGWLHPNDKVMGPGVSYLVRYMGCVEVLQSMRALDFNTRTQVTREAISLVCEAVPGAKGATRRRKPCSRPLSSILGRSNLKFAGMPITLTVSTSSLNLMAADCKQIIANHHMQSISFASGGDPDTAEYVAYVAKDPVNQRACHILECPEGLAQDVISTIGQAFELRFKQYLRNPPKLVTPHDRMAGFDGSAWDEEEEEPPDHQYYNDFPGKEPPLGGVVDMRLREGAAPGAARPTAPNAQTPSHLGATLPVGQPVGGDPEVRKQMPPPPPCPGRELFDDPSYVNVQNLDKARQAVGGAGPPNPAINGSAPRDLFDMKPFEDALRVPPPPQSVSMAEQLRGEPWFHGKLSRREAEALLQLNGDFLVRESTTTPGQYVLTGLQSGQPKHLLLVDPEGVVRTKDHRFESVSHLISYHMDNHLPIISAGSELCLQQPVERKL
Sequence of UniProt Q96EX1 (Q96EX1 whole entry, looked up): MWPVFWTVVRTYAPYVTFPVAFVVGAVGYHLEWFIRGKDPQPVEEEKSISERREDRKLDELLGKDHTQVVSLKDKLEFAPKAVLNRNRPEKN
Sequence of UniProt O95926 (O95926 whole entry, looked up): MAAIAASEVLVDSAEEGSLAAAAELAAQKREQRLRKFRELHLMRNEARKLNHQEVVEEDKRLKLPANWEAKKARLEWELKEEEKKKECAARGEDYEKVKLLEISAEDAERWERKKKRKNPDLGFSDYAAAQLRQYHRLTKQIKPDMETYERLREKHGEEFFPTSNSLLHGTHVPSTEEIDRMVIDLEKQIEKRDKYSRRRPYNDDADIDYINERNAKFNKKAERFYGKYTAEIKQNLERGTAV

Target | log2 fold change [1] | log2 fold change [2] | log2 fold change [3] | log2 fold change [4] | log2 fold change [5] | log2 fold change [6] | log2 fold change [7] | log2 fold change [8] | log2 fold change [9] | log2 fold change [10] | log2 fold change [11] | log2 fold change [12] | log2 fold change [13] | log2 fold change [14] | log2 fold change [15] | log2 fold change [16] | log2 fold change [17] | log2 fold change [18] | log2 fold change [19] | log2 fold change [20]
SF3B6 (UniProt Q9Y3B4) | -0.006 | -0.003 | -0.026 | 0.027 | 0.014 | -0.003 | 0.061 | -0.013 | 0.028 | 0.018 | 0.05 | -0.037 | 0.016 | 0.017 | 0.071 | 0.014 | -0.003 | -0.011 | -0.027 | -0.172
SRP54 (UniProt P61011) | 0.02 | -0.024 | 0 | 0.068 | -0.024 | 0.017 | -0.059 | 0.006 | 0.043 | 0.028 | -0.023 | 0.01 | -0.011 | 0.035 | 0.023 | 0.067 | 0.011 | 0.055 | 0.043 | -0.025
SQLE (UniProt Q14534) | 0.036 | -0.01 | 0.103 | 0.051 | 0.073 | -0.063 | -0.06 | -0.02 | 0.077 | 0.065 | 0.003 | 0.377 (active) | 0.018 | -0.009 | -0.022 | 0.002 | 0.437 (active) | 0.059 | -0.015 | -0.045
SMIM12 (UniProt Q96EX1) | 0.023 | 0.024 | 0.106 | 0.129 | -0.004 | 0.08 | 0.355 (active) | -0.269 | 0.041 | 0.025 | 0.22 | 0.007 | 0.065 | 0.025 | 0.07 | -0.067 | -0.018 | 0.018 | -0.044 | -0.033
TARBP2 (UniProt Q15633) | -0.035 | 0.092 | 0.093 | -0.145 | -0.034 | -0.016 | -0.02 | -0.093 | 0.035 | -0.006 | 0.016 | -0.147 | 0.038 | 0.017 | -0.026 | 0.037 | 0.072 | -0.039 | 0.008 | -0.01
STK11IP (UniProt Q8N1F8) | -0.016 | 0.018 | -0.04 | 0.075 | -0.067 | 0.002 | 0.015 | -0.072 | 0.012 | 0.016 | 0.013 | -0.005 | -0.025 | 0.041 | -0.014 | 0.053 | 0.062 | -0.026 | 0.025 | 0.069
SYPL1 (UniProt Q16563) | -0.006 | -0.019 | 0.076 | 0.004 | 0.032 | -0.011 | -0.418 (active) | 0.194 | 0.01 | 0.023 | -0.132 | 0.057 | -0.007 | -0.014 | 0.029 | 0.013 | -0.022 | 0.016 | 0.012 | -0.033
STK25 (UniProt O00506) | -0.018 | -0.005 | 0.017 | -0.034 | -0.078 | -0.042 | -0.037 | 0.016 | -0.026 | 0.022 | -0.016 | -0.093 | 0.023 | 0.147 | -0.023 | 0.025 | -0.04 | -0.007 | 0.036 | -0.065
SMG5 (UniProt Q9UPR3) | 0.009 | 0.048 | 0.047 | 0.029 | -0.006 | 0.068 | 0.038 | -0.004 | 0.05 | -0.024 | 0.086 | -0.075 | 0.014 | 0.04 | -0.037 | 0.067 | 0.058 | 0.04 | 0.004 | 0.028
SLC25A17 (UniProt O43808) | -0.035 | -0.031 | 0.02 | 0.066 | 0.04 | -0.043 | -0.119 | 0.103 | 0.041 | 0.015 | -0.216 | 0.094 | 0.007 | -0.036 | 0.006 | 0.004 | -0.009 | 0.019 | -0.011 | 0.026
STK26 (UniProt Q9P289) | 0.021 | -0.008 | -0.009 | -0.032 | -0.064 | 0.037 | -0.045 | -0.048 | -0.02 | 0.006 | 0.027 | -0.041 | 0.003 | 0.008 | -0.06 | 0.001 | 0.009 | -0.004 | 0.022 | -0.016
SYF2 (UniProt O95926) | -0.012 | -0.042 | -0.039 | 0.096 | 0.038 | -0.044 | -0.043 | 0.028 | 0.015 | -0.008 | 0.004 | 0.039 | 0.103 | -0.034 | 0.049 | 0.038 | 0.033 | 0.018 | 0.058 | 0.038
STK36 (UniProt Q9NRP7) | 0.188 | 0.038 | -0.073 | 0.302 | 0.01 | -0.445 | -0.532 | 0.442 | 0.077 | -0.072 | -0.33 | 0.331 | -0.048 | -0.263 | 0.528 | -0.027 | 0.042 | 0.081 | 0.199 | -0.093
SNAP23 (UniProt O00161) | 0.013 | -0.025 | 0.041 | -0.009 | 0.034 | 0.033 | 0.025 | 0.014 | -0.011 | -0.001 | 0.035 | 0.015 | -0.027 | -0.002 | -0.01 | 0 | -0.033 | -0.015 | 0.005 | 0.02
SMG6 (UniProt Q86US8) | 0.12 | -0.006 | 0.014 | -0.139 | -0.031 | 0.038 | -0.16 | 0.141 | 0.036 | 0.098 | -0.067 | -0.062 | -0.112 | -0.027 | -0.059 | 0.148 | -0.01 | -0.044 | 0.008 | -0.069
SHC1 isoform 6 (UniProt P29353) | 0.028 | 0.003 | 0.008 | -0.027 | 0.01 | -0.035 | 0.635 (active) | -0.163 | -0.007 | 0.017 | 0.186 | 0.035 | 0.001 | -0.031 | 0.086 | 0.15 | -0.078 | -0.008 | -0.014 | -0.035
